From PubChem BioAssay (EPA / NIEHS)
Calls of active or inactive are those of the source. Rule for the calls: active = hit-call score of the fitted dose curve at least 0.9, where 1 is the maximum; inactive = score below 0.9.

How the values were obtained:
[1] = ATG_CRE_CIS: Attagene CIS-FACTORIAL HepG2 Assay for human cAMP Responsive Element (CRE) binding protein 3 (AID 2282926); settings: HepG2 CRE cis-reporter, Attagene multiplexed mRNA; actives raise or lower the signal
Method in brief: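 Transfected HepG2 were treated for 24 hours, then RNA was extracted and reporter cDNA amplified with sequence-specific primers. Labelled fragments were separated by capillary electrophoresis, and the CRE signal was fitted bidirectionally with DMSO as baseline.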

[2] = molecular target: CCAAT/enhancer-binding protein beta (Homo sapiens) (UniProt P17676); assay: ATG_C_EBP_CIS: Attagene CIS-FACTORIAL HepG2 Assay for human CCAAT/Enhancer Binding Protein (C/EBP) beta (AID 2282927); settings: HepG2 Attagene cis-factorial transcription factor reporter; actives raise or lower the signal
Method in brief: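 Transiently transfected HepG2 (MRTU library, endogenous TF-driven promoters); 24 h dosing; total RNA → oligo(dT) RT → PCR → 6-FAM primer extension → HpaI digest → CE; fit bidirectionally vs DMSO.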

[3] = ATG_CMV_CIS: Attagene CIS-FACTORIAL HepG2 Assay for human CMV (Internal Marker) (AID 2282928); settings: HepG2 CMV promoter reporter, transcription factor profiling; actives raise or lower the signal;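 note: endpoint acts as a background internal control marker rather than a target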
Method in brief: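 CMV internal-marker background readout in transiently transfected HepG2 cells bearing cis-regulated reporter units. Reporter mRNA is measured 24 h after dosing by RT-PCR and capillary electrophoresis, with bidirectional fitting against DMSO.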

[4] = ATG_DR4_LXR_CIS: Attagene CIS-FACTORIAL HepG2 Assay for human Liver X Receptor (LXR), DR4 submotif (AID 2282929); settings: HepG2 Attagene DR4 cis-reporter, mRNA transcription; actives raise or lower the signal
Method in brief: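 HepG2 cells transiently transfected with cis-promoter-driven multiplexed reporter units (DR4 element) were dosed for 24 h. Reporter mRNA was quantified by RT-PCR, fluorescent primer extension, HpaI digestion and capillary electrophoresis; bidirectional fitting versus DMSO baseline.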

[5] = molecular target: Aryl hydrocarbon receptor (Homo sapiens) (UniProt P35869); assay: ATG_Ahr_CIS: Attagene CIS-FACTORIAL HepG2 Assay for human Aryl Hydrocarbon Receptor (Ahr) (AID 2282930); settings: HepG2 AhR cis-factorial reporter transcription; actives raise or lower the signal
Method in brief: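 Read-out: reporter mRNA quantified by RT-PCR with fluorescent primer extension and capillary electrophoresis. Human HepG2 liver cells carried transfected cis-promoter reporter units and were exposed to chemical for 24 h; gain or loss fitted relative to DMSO.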

[6] = ATG_AP_1_CIS: Attagene CIS-FACTORIAL HepG2 Assay for human Activator Protein 1 (AP-1) (AID 2282931); settings: HepG2 Attagene cis-factorial AP-1 reporter mRNA; actives raise or lower the signal
Method in brief: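 HepG2 cells transiently transfected with cis-element-driven multiplex reporter units; 24 h compound exposure. Reporter mRNA quantified by RT-PCR, FAM-labelled fragments resolved by capillary electrophoresis; bidirectional fit versus DMSO baseline.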

[7] = ATG_AP_2_CIS: Attagene CIS-FACTORIAL HepG2 Assay for human Activator Protein 2 (AP-2) (AID 2282932); settings: HepG2 AP-2 cis-reporter, Attagene transcription factor profiling; actives raise or lower the signal
Method in brief: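 Multiplexed mRNA reporter assay in HepG2: cis-regulated units report endogenous factor activity after 24 h treatment. Fluorescence from capillary electrophoresis of RT-PCR products gives the signal, with DMSO as baseline.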

[8] = ATG_BRE_CIS: Attagene CIS-FACTORIAL HepG2 Assay for human Bone Morphogenetic Protein (BMP) Response Element (BRE) (AID 2282933); settings: HepG2 BMP response element reporter, Attagene transcription factor profiling; actives raise or lower the signal
Method in brief: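 Endogenous transcription factor activity at a BMP response element was monitored in transfected HepG2 cells 24 h after dosing. Fluorescent RT-PCR products were resolved by capillary electrophoresis, and activity was fitted in both directions versus DMSO.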

[9] = molecular target: Retinoic acid receptor alpha (Homo sapiens) (UniProt P10276); assay: ATG_DR5_RAR_CIS: Attagene CIS-FACTORIAL HepG2 Assay for human Retinoic Acid Receptor Alpha (RARE), DR5 submotif (AID 2282934); settings: HepG2 Attagene cis-factorial RARE DR5 reporter, mRNA; actives raise or lower the signal
Method in brief: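 Read-out: DR5-driven reporter transcript measured by RT-PCR, 6-FAM primer extension, HpaI digest and capillary electrophoresis. Human HepG2 liver cells carry transiently transfected cis-element reporter constructs; dosing lasts 24 h. Gain or loss of signal fitted against DMSO baseline.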

[10] = molecular target: Transcription factor E2F1 (Homo sapiens) (UniProt Q01094); assay: ATG_E2F_CIS: Attagene CIS-FACTORIAL HepG2 Assay for human E2F Transcription Factor 1 (AID 2282935); settings: HepG2 Attagene cis-reporter, E2F reporter RNA transcripts; actives raise or lower the signal
Method in brief: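 Measures reporter transcript levels via RT-PCR with capillary electrophoresis detection in HepG2 cells harboring cis-regulated reporter units; 24 h post-dose; bidirectional curve fitting with DMSO as baseline.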

[11] = ATG_E_Box_CIS: Attagene CIS-FACTORIAL HepG2 Assay for human Enhancer Box (E-box) (AID 2282936); settings: HepG2 E-box cis-reporter transcription, actives raise or lower the signal
Method in brief: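 First, HepG2 cells receive multiple cis-regulated reporter constructs by transient transfection. Next, chemicals are applied for 24 h. Finally, reporter mRNA is quantified via RT-PCR and capillary electrophoresis, with DMSO as baseline.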

[12] = ATG_M_61_CIS: Attagene CIS-FACTORIAL HepG2 Assay for M61 Transcription Factor (Internal Marker) (AID 2282937); settings: HepG2 Attagene CIS-FACTORIAL M61 internal marker reporter; actives raise or lower the signal
Method in brief: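 HepG2 cells transiently transfected with cis-element-driven multiple reporter transcription units, dosed for 24 h. Reporter mRNA measured by RT-PCR, 6-FAM primer-extension labelling, HpaI digestion and capillary electrophoresis; bidirectional fit versus DMSO baseline.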

[13] = ATG_EGR_CIS: Attagene CIS-FACTORIAL HepG2 Assay for human Early Growth Response 1 (EGR1) (AID 2282938); settings: HepG2 Attagene CIS-FACTORIAL EGR reporter mRNA; actives raise or lower the signal
Method in brief: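 HepG2 cells transiently transfected with cis-promoter-driven multiplexed reporter transcription units; reporter mRNA measured 24 h after compound dosing by RT-PCR, 6-FAM primer extension, HpaI digestion and capillary electrophoresis. Bidirectional fit versus DMSO baseline.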

[14] = ATG_M_19_CIS: Attagene CIS-FACTORIAL HepG2 Assay for M19 Transcription Factor (Internal Marker) (AID 2282939); settings: HepG2 Attagene CIS-FACTORIAL M19 internal marker reporter; actives raise or lower the signal
Method in brief: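 Background-control endpoint from a multiplexed HepG2 reporter panel. Cells carrying cis-regulated reporter constructs are treated 24 h, then reporter transcripts are amplified, fluorescently labelled and sized by capillary electrophoresis. DMSO defines baseline.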

[15] = ATG_Ets_CIS: Attagene CIS-FACTORIAL HepG2 Assay for human Erythroblast Transformation Specific (ETS) (AID 2282941); settings: HepG2 ETS cis-reporter transcription, actives raise or lower the signal
Method in brief: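 HepG2 cells transfected with multiple cis-regulated reporter units measuring endogenous ETS-driven transcription, 24 h after dosing. Reporter mRNA quantified by RT-PCR with capillary electrophoresis; bidirectional fit relative to DMSO.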

[16] = molecular target: Hepatocyte nuclear factor 3-beta (Homo sapiens) (UniProt Q9Y261); assay: ATG_FoxA2_CIS: Attagene CIS-FACTORIAL HepG2 Assay for human Forkhead box A2 (FOXA2) (AID 2282942); settings: HepG2 cis-reporter transcription factor activity, 24 h; actives raise or lower the signal
Method in brief: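 HepG2 cells transiently transfected with multiple cis-regulated reporter transcription units, dosed for 24 h. Reporter mRNA measured by RT-PCR, 6-FAM labelling, HpaI digestion and capillary electrophoresis; bidirectional fitting against DMSO baseline.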

[17] = ATG_FoxO_CIS: Attagene CIS-FACTORIAL HepG2 Assay for human Forkhead box O (FoxO) (AID 2282943); settings: HepG2 Attagene cis-reporter, FoxO element, mRNA; actives raise or lower the signal
Method in brief: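 Read-out: fluorescence of 6-FAM-labelled reporter cDNA fragments resolved by capillary electrophoresis. Transiently transfected HepG2 cells were dosed for 24 h; activity fitted in both directions relative to DMSO controls.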

[18] = ATG_GATA_CIS: Attagene CIS-FACTORIAL HepG2 Assay for human GATA Binding Protein (AID 2282944); settings: HepG2 GATA cis-element reporter, Attagene multiplex mRNA; actives raise or lower the signal
Method in brief: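 Endogenous transcription factor activity was captured through cis-promoter-driven reporters in transfected HepG2 cells. After 24 h exposure, reporter transcripts were quantified by RT-PCR with fluorescent capillary electrophoresis, and responses fitted both directions against DMSO.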

[19] = ATG_GLI_CIS: Attagene CIS-FACTORIAL HepG2 Assay for human Zinc Finger Protein GLI1 (AID 2282945); settings: HepG2, Attagene cis-factorial reporter mRNA, GLI element; actives raise or lower the signal
Method in brief: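 Transiently transfected HepG2 cells report endogenous transcription factor activity via cis-element-driven reporter units. After 24 h compound exposure, reporter mRNA was measured by RT-PCR with capillary electrophoresis; bidirectional fitting against DMSO baseline.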

Measured: AC50

Sequence of Aryl hydrocarbon receptor (Homo sapiens) (P35869 whole entry, looked up): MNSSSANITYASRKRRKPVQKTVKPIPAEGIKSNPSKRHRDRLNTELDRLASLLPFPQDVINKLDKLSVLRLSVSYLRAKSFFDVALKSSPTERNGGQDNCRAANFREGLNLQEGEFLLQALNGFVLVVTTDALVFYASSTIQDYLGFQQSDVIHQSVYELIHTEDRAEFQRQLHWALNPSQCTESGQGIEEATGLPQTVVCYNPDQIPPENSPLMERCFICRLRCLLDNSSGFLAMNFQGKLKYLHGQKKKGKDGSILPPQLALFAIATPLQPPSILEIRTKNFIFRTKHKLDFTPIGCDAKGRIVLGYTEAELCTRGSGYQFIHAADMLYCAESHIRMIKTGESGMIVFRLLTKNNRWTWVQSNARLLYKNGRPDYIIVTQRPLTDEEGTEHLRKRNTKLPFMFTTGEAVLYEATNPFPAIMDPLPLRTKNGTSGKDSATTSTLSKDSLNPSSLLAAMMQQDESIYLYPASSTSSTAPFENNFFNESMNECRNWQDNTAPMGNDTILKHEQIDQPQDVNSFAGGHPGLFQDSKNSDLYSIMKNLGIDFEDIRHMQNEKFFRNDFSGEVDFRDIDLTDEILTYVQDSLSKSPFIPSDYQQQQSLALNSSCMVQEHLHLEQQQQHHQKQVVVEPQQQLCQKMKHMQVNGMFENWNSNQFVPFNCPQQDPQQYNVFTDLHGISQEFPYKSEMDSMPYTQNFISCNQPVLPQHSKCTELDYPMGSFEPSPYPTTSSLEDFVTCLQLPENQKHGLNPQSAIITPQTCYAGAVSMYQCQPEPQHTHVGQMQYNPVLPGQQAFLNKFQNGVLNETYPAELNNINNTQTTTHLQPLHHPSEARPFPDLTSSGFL
Sequence of Hepatocyte nuclear factor 3-beta (Homo sapiens) (Q9Y261 whole entry, looked up): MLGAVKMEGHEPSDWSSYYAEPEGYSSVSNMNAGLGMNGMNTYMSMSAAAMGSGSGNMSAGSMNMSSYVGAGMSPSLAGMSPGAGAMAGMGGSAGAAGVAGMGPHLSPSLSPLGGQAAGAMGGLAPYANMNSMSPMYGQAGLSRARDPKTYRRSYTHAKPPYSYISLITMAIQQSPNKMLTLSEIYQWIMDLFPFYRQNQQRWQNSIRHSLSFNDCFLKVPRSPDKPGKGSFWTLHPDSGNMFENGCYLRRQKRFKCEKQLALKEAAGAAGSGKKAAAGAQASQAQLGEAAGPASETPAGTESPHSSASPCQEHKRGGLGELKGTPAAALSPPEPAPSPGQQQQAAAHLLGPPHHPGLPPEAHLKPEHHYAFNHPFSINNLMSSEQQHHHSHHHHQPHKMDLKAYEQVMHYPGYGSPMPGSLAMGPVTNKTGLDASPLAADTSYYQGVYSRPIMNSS
Sequence of Retinoic acid receptor alpha (Homo sapiens) (P10276 whole entry, looked up): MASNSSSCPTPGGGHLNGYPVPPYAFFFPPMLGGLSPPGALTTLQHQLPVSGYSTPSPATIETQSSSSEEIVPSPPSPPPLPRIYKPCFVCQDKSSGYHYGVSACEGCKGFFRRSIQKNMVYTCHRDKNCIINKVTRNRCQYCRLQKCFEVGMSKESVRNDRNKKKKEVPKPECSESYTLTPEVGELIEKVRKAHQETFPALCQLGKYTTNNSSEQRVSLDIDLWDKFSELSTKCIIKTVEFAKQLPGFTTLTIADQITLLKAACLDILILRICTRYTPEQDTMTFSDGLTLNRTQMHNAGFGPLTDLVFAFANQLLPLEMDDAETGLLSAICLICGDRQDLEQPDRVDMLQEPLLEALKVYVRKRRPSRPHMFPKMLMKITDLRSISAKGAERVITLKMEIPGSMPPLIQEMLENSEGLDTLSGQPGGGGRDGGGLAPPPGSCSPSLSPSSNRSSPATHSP
Sequence of CCAAT/enhancer-binding protein beta (Homo sapiens) (P17676 whole entry, looked up): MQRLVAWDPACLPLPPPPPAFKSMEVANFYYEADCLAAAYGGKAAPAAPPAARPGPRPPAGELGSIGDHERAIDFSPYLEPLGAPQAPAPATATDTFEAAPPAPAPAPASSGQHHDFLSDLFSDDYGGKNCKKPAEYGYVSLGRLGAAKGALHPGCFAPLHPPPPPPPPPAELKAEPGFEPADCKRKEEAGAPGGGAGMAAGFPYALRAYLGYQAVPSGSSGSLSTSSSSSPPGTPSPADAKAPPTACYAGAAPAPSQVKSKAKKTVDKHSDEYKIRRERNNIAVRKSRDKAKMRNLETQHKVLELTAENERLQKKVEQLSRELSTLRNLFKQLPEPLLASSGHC
Sequence of Transcription factor E2F1 (Homo sapiens) (Q01094 whole entry, looked up): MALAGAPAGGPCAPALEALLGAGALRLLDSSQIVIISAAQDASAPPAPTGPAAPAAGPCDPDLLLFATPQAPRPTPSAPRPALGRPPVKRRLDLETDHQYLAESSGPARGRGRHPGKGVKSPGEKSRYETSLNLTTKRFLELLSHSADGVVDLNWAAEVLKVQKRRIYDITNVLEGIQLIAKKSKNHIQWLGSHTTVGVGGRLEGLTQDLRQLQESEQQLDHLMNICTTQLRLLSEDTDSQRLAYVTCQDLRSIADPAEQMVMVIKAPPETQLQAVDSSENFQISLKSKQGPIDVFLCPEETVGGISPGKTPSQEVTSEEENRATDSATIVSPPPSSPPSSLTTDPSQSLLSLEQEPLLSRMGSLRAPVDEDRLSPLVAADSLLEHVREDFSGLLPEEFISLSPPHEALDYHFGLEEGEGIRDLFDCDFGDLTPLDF

CN(C)C(=N)N=C(N)N
inactive: [1] | [2] | [3] | [4] | [5] | [6] | [7] | [8] | [9] | [10] | [11] | [12] | [13] | [14] | [15] | [16] | [17] | [18] | [19]

O=C1CCCCCCCCCCOCCCCO1
inactive: [1] | [2] | [3] | [5] | [6] | [7] | [9] | [10] | [11] | [12] | [13] | [14] | [15] | [16] | [17] | [18] | [19]
active: [4] 74.1 µM | [8] 100 µM

O=C[C@H](O)[C@H](O)[C@H](O)CO
inactive: [1] | [2] | [3] | [4] | [5] | [6] | [7] | [8] | [9] | [10] | [11] | [12] | [13] | [14] | [15] | [16] | [17] | [18] | [19]

C=CC[N+](C)(C)CC=C
inactive: [1] | [2] | [3] | [4] | [5] | [6] | [7] | [8] | [9] | [10] | [11] | [12] | [13] | [14] | [15] | [16] | [17] | [18] | [19]

O=c1oc(=O)c2cc3c(=O)oc(=O)c3cc12
inactive: [1] | [2] | [3] | [4] | [5] | [6] | [7] | [8] | [9] | [10] | [11] | [12] | [13] | [14] | [15] | [16] | [17] | [18] | [19]

CC(C)(C)c1cc(CCC(=O)NN)cc(C(C)(C)C)c1O
inactive: [1] | [2] | [3] | [4] | [5] | [6] | [7] | [8] | [9] | [10] | [11] | [12] | [13] | [14] | [15] | [16] | [17] | [18] | [19]

CC(C)=CCC[C@](C)(O)[C@@H]1CC=C(C)CC1
inactive: [1] | [2] | [4] | [5] | [6] | [7] | [8] | [9] | [10] | [11] | [12] | [13] | [14] | [15] | [16] | [17] | [18] | [19]
active: [3] 49.5 µM
